Experiment [1] can be described thus: Her2 expression decrease, cell viability multiplex – SKBR3 breast tumor cells, AlphaScreen, ATP viability, primary screen (AID 461;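 active = Her2 level under about 52% in both replicate screens, with viability over 70% of control, limit read from the data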;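 as to Her2 level: lower value means less Her2 protein in the cells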;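 as to viability: percent of carrier control wells set as 100% viability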). As to conditions: SKBR3 Her2 protein level, 18-24 h, measured here: SKBR3 viability, ATP luminescence, at 10 µM. (In Alpha technology, singlet oxygen from a donor bead excites a nearby acceptor bead.)
The target in experiment [2] is Receptor tyrosine-protein kinase erbB-2 (Homo sapiens) (UniProt P04626). Described as above. Particulars: 18-24 h, at 10 µM, stronger effect = lower value.
Sequence of Receptor tyrosine-protein kinase erbB-2 (Homo sapiens) (P04626 whole entry, looked up): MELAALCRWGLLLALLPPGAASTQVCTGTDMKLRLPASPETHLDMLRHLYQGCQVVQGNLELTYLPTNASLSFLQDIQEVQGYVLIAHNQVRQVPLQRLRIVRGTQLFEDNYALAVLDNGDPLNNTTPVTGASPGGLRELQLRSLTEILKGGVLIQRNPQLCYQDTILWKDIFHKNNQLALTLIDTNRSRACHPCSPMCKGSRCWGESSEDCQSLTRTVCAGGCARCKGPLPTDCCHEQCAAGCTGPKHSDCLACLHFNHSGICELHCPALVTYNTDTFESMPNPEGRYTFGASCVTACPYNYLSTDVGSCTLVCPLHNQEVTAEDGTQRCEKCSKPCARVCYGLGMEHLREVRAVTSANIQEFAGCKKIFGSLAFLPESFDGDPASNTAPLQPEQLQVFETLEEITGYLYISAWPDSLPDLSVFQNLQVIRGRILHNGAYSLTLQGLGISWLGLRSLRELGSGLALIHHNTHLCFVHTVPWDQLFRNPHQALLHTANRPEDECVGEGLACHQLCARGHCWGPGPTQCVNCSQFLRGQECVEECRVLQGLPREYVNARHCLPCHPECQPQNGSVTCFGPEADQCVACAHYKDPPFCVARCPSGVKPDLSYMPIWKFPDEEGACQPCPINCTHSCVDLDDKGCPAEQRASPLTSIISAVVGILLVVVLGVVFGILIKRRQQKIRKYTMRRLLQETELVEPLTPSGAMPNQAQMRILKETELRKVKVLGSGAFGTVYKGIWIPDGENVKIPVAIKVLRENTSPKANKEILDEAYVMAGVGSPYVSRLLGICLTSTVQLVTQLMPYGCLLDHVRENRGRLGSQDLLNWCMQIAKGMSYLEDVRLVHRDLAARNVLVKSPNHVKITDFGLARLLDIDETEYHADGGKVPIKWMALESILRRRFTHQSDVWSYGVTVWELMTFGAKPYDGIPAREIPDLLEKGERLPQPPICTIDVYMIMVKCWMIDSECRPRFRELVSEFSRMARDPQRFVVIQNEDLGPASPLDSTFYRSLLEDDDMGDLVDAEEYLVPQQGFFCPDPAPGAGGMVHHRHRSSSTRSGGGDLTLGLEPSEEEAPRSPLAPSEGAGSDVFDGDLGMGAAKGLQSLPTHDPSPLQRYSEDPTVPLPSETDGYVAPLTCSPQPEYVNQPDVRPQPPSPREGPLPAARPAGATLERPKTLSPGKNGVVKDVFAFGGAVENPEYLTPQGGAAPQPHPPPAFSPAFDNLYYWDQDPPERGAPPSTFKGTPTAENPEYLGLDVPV
Experiment [3] is described as follows: reduced viability of SK-BR-3 breast cancer cells – cell-based, 24 h, human, pilot screen (AID 572;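 active = viability at or below 10% of carrier control in both of two separate runs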;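 also: compound exposure lasted between 18 and 24 h rather than exactly 24 h; 100% = carrier-treated control wells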). Particulars: SK-BR-3 viability, CellTiter-Glo luminescence, at 10 µM, stronger effect = lower value. For orientation: In ATP-based viability assays light output follows the ATP content of the culture.
Experiment [4] in a line: HUVEC growth inhibition – cell-based, human, primary screen (AID 575;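 active = viability at or below 30% in both replicate assays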;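 also: 100% = median of untreated cell wells with 0.1% DMSO on each plate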). Particulars: HUVEC proliferation, CellTiter-Glo luminescence, 72 h; at 10 µM; stronger effect = lower value.
Experiment [5] can be described thus: H69AR cell proliferation blockers – human, duplicate replicates, primary screen (AID 580;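 active = viability at or under a set limit in both replicates, limit being median viability minus 3 SD, cut at about 48% in these data, passing the limit was not always enough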;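 also: 100% = mean luminescence of untreated wells and 0% = no signal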). As to conditions: H69AR lung tumor cells viability, ATP luminescence, 72 h; at 10 µM; stronger effect = lower value.
Experiment [6] in a line: MRP1 drug-resistance reversers in H69AR cells – cell-based, doxorubicin co-treatment, pilot screen (AID 601;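 active = viability loss from added drug above about 55%, and viability with drug at most 40%, in both replicates, limit read from the data, passing the limit was not always enough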). Particulars: CellTiter-Glo, 72 h, at 10 µM; for differential viability (reversal): stronger effect = higher value.
Experiment [7] in a line: yeast transport mutant growth inhibition pilot in 384-well plates, post-Golgi transport modulator project (AID 636; in the data active = inhibition above about 31%). As to conditions: absorbance 615 nm, about 18 h, stronger effect = higher value.
Experiment [8] is described as follows: growth suppression of yeast trafficking mutant, preliminary HTS, modulators of trafficking downstream of Golgi apparatus project, 1536-format plate, OD 615 nm (AID 637; in the data active = inhibition above about 30%). Particulars: yeast transport mutant growth, absorbance 615 nm, 18 h; stronger effect = higher value.
Experiment [9] can be described thus: S. cerevisiae growth inhibition in permissive medium (OD615), pilot counter-assay for S. cerevisiae lifespan shortening project, permissive growth control (AID 705;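 active = growth inhibition above 25% in both replicates, a cutoff set 3 SD above the mean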). As to conditions: OD615, 24 h, at 10 µM, stronger effect = higher value.
Experiment [10] is described as follows: S. cerevisiae growth inhibition in restrictive medium, OD615, pilot screen, restrictive growth control, yeast lifespan reduction project (AID 706;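 active = growth inhibition above a set limit, 3 SD over mean compound inhibition, in both replicates, cut at about 43% in these data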;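 also: modified DeaD lifespan yeast strain shifted to restrictive glucose medium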). Particulars: OD615, 48 h, at 10 µM, stronger effect = higher value.
Experiment [11] can be described thus: doxorubicin toxicity protection in MRP-1 cells – H69AR cells, CellTiter-Glo, duplicate, MRP-1 activator project, pilot screen (AID 807;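 active = viability increase at or above a cutoff of the median across tested compounds plus 3 SD, cut at about 8.5% in these data, passing the limit was not always enough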;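 also: compound pretreatment 18-22 h then 72 h combined with doxorubicin; 0% = doxorubicin alone and 100% = vehicle without doxorubicin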). Particulars: H69AR viability with doxorubicin, CellTiter-Glo luminescence; at 10 µM; stronger effect = higher value.
Experiment [12] in a line: viability of HCT116 without oncogenic beta-catenin – human colon tumor cells, pilot screen (AID 823;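 active = cell viability at or below a set limit in both duplicate runs, the limit being the all-compound median minus 4 SD, cut at about 23% in these data, passing the limit was not always enough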;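 also: 0% = wells killed by 20 µM Hyamine and 100% = untreated DMSO cell wells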). Particulars: HCT116 beta-catenin knockout viability, CellTiter-Glo, 60 h; at 10 µM; stronger effect = lower value.
Experiment [13] is described as follows: viability of PTEN-null HCT116 cells – cell-based, HCT116 clonal line, CellTiter-Glo, pilot screen (AID 824;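 active = viability at or below 27.92% in each of two runs, the all-compound median minus 4 SD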;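 also: 0% = 20 µM Hyamine control and 100% = vehicle cell control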). Particulars: HCT116 PTEN-deleted viability, 60 h, at 10 µM, stronger effect = lower value.
Experiment [14] in a line: RAM pathway blockade in budding yeast – dse1pr::URA3 reporter, 5-FOA selection, pilot screen (AID 869;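 active = inhibition over a set limit, the all-compound mean plus 3 SD, in both replicate runs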;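 also: 0% = DMSO wells with no growth and 100% = 10 µM 1-NA-PP1 with full growth; RAM network block rescues cells from 5-FOA so hits raise OD615 growth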). As to conditions: S. cerevisiae dse1pr::URA3 5-FOA growth, OD615, 2 d; at 10 µM; stronger effect = higher value; strain carries analog-sensitive mutant Cbk1 kinase.
Experiment [15] is described as follows: RAM signaling pathway blockade in yeast – S. cerevisiae, Pdr1DBD-CYC8 efflux-inhibited sensitized strain, primary screen (AID 1298).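 Also: 0% = DMSO untreated cells without growth and 100% = 10 µM 1-NA-PP1 full growth; higher means more yeast growth rescued from 5-FOA killing.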 As to conditions: S. cerevisiae cbk1-as DSE1-URA3 strain, 5-FOA growth OD615, 2 d; at 50 µM; stronger effect = higher value.
Where [16] appears, read: H69AR cells + 2 uM doxorubicin, measured here: viability with 2 uM doxorubicin, stronger effect = lower value.
Setting [17] is: H69AR cells, compound alone cytotoxicity.

By viability is commonly meant a read-out of living cells in per cent, often relative to untreated cells. Broadly, the inhibition is the drop in the measured response relative to a control, in per cent.

Each structure is given as a SMILES string. Results filed as inconclusive are left out. Calls of active or inactive are those of the source.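 The calls were made as follows, unless noted: active = RAM network inhibition above 8.4% in each of two replicates, 3 SD over the compound average; inconclusive = above 8.4% inhibition in only one replicate; inactive = 8.4% inhibition or less in each replicate.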

In the case of `O=C(Nc1cccc(Cl)c1)N1CCN(Cc2ccccc2)CC1`, the viability in experiment [1] was 98.5%; in [3], 98.5% (inactive); in experiment [4], 103% (inactive); in experiment [5], 84.2% (inactive); in experiment [6] (setting [16]), 78.7%; in [6] (setting [17]), 84.2%. Further, the viability was 92.1% (inactive) in [12] and 86.4% (inactive) in experiment [13]. Moreover, the Her2 level in [2] was 99% (inactive). Also, the differential viability (reversal) in [6] (H69AR cells + 2 uM doxorubicin) was 5.49% (inactive). Further, the inhibition in [7] was -6% (inactive); in experiment [8] it was -0.49% (inactive); in experiment [14] it was 1.24% (inactive). In addition, the growth inhibition in experiment [9] is -4.47% (inactive); in experiment [10], -8.27% (inactive). The viability increase in experiment [11] was -1.11% (inactive). In addition, in experiment [15], the RAM network inhibition is 3.81% (inactive).
For the molecule `COC(=O)Cn1c(=NC(=O)CSCC(=O)Nc2cc(C)on2)sc2ccccc21`, the viability in experiment [1] is 89%; in [3], 89% (inactive); in [4] it was 90.4% (inactive); in [5] it was 88.5% (inactive); in [6] (setting [16]), 85.5%; in [6] (setting [17]) it was 88.5%. Besides, the viability in experiment [12] is 99.3% (inactive); in experiment [13] it was 96.9% (inactive). For the same molecule, the Her2 level in [2] was 90% (inactive). For the same molecule, the differential viability (reversal) in experiment [6] (H69AR cells + 2 uM doxorubicin) is 3% (inactive). The inhibition in [7] is -5.07% (inactive); in experiment [8], -3.5% (inactive). For the same molecule, the figures for the growth inhibition in [9] and in experiment [10] were -6.84% (inactive) and -19.8% (inactive), respectively. The viability increase in experiment [11] is -0.92% (inactive). Moreover, the RAM network inhibition in [15] is 7.51% (inactive).
Consider `Cc1cc(C(N)=O)c2cc(Br)ccc2n1`, for which the viability in experiment [1] was 95.5%; in experiment [3], 95.5% (inactive); in [4], 109% (inactive); in experiment [5], 91.2% (inactive); in [6] (setting [16]), 83.2%; in experiment [6] (setting [17]) it was 91.2%. The viability in [12] is 98.3% (inactive); in [13], 96.5% (inactive). In addition, in experiment [2], the Her2 level is 95.5% (inactive). The differential viability (reversal) in experiment [6] (H69AR cells + 2 uM doxorubicin) is 8% (inactive). In addition, the inhibition in [7] is -1.35% (inactive); in experiment [8] it was 0.49% (inactive); in [14], 0.94% (inactive). Moreover, the growth inhibition in experiment [9] is -1.99% (inactive); in [10] it was -7.49% (inactive). In addition, in [11], the viability increase is -2.23% (inactive). Moreover, the RAM network inhibition in experiment [15] is 0.89% (inactive).
For `CN1CCN(c2nc3c(c(=O)[nH]c(=O)n3C)n2CCSc2nc3ccccc3s2)CC1`, the viability in experiment [1] is 87%; in [3], 87% (inactive); in experiment [4], 98% (inactive); in [5] it was 75.2% (inactive); in [6] (setting [16]) it was 85.8%; in experiment [6] (setting [17]), 75.2%. The results for the viability in experiment [12] and in experiment [13] were 98.3% (inactive) and 91.9% (inactive), respectively. Besides, the Her2 level in experiment [2] was 90.5% (inactive). Also, the differential viability (reversal) in experiment [6] (H69AR cells + 2 uM doxorubicin) is -10.6% (inactive). In addition, the inhibition in experiment [7] is -0.51% (inactive); in experiment [8], 1% (inactive); in [14], 2.66% (inactive). Besides, the growth inhibition is -6.02% (inactive) in experiment [9] and -0.85% (inactive) in experiment [10]. Further, the viability increase in [11] is -2.32% (inactive). Moreover, the RAM network inhibition in experiment [15] is -1.87% (inactive).
Regarding `CC(CCc1ccccc1)NC(=O)C1CCCN(c2nnc(-n3cccc3)s2)C1` (stereo unspecified), the viability in experiment [1] is 89.5%; in [3] it was 89.5% (inactive); in [4] it was 97.1% (inactive); in [5], 82.6% (inactive); in experiment [6] (setting [16]) it was 82%; in [6] (setting [17]), 82.6%. Further, the viability was 93.5% (inactive) in [12] and 96% (inactive) in experiment [13]. In [2], the Her2 level is 86.5% (inactive). Moreover, the differential viability (reversal) in experiment [6] (H69AR cells + 2 uM doxorubicin) was 0.56% (inactive). Also, the figures for the inhibition in experiment [7] and in experiment [8] were -0.38% (inactive) and -3.17% (inactive), respectively. Further, the growth inhibition in experiment [9] was -16.5% (inactive); in experiment [10] it was 0.105% (inactive). Further, the viability increase in experiment [11] is -1.84% (inactive). Moreover, the RAM network inhibition in experiment [15] was 2.83% (inactive).
Regarding `COc1cccc(C2CC(c3ccc(C)cc3)n3nc(N)nc3N2)c1` (stereo unspecified), the viability in [1] was 104%; in experiment [3] it was 104% (inactive); in experiment [4] it was 95.3% (inactive); in experiment [5] it was 98.2% (inactive); in [6] (setting [16]) it was 105%; in [6] (setting [17]) it was 98.2%. Moreover, the viability in experiment [12] was 103% (inactive); in experiment [13], 98.6% (inactive). Moreover, the Her2 level in experiment [2] is 112% (inactive). In addition, in [6] (H69AR cells + 2 uM doxorubicin), the differential viability (reversal) is -7.23% (inactive). The inhibition in [7] was -4.1% (inactive); in experiment [8], 3.5% (inactive); in experiment [14], -0.18% (inactive). For the same molecule, the growth inhibition in [9] is 0.34% (inactive); in experiment [10] it was 9.55% (inactive). Besides, the viability increase in experiment [11] was -1.45% (inactive). Also, the RAM network inhibition in experiment [15] is 7.85% (inactive).
Consider `COc1cccc(-c2nc(CS(=O)(=O)CC(=O)N3CCN(c4ccccn4)CC3)c(C)o2)c1`, for which the viability in [1] was 90%; in experiment [3], 90% (inactive); in experiment [4] it was 81% (inactive); in [5], 90.9% (inactive); in [6] (setting [16]) it was 78.3%; in experiment [6] (setting [17]) it was 90.9%. The viability is 73.3% (inactive) in experiment [12] and 71.6% (inactive) in experiment [13]. The Her2 level in experiment [2] is 112% (inactive). In addition, the differential viability (reversal) in experiment [6] (H69AR cells + 2 uM doxorubicin) is 12.7% (inactive). Further, the inhibition is -4% (inactive) in experiment [7], 3.61% (inactive) in [8] and 0.835% (inactive) in experiment [14]. The growth inhibition in experiment [9] is 0.71% (inactive); in experiment [10], -2.45% (inactive). Also, the viability increase in experiment [11] is -0.47% (inactive). Moreover, the RAM network inhibition in [15] is 5.35% (inactive).
`CCCn1c(OC)nc2c1c(=O)n(C)c(=O)n2C`: the viability in [1] was 89.5%; in experiment [3] it was 89.5% (inactive); in [4], 83.2% (inactive); in [5], 94.4% (inactive); in [6] (setting [16]), 94.1%; in experiment [6] (setting [17]) it was 94.4%. Moreover, the viability was 107% (inactive) in experiment [12] and 97% (inactive) in [13]. For the same molecule, the Her2 level in experiment [2] was 88.5% (inactive). Besides, in experiment [6] (H69AR cells + 2 uM doxorubicin), the differential viability (reversal) is 0.235% (inactive). Moreover, the inhibition in experiment [7] is -2.53% (inactive); in [8], -2.5% (inactive); in [14] it was 2.22% (inactive). Further, the figures for the growth inhibition in experiment [9] and in experiment [10] were -10.7% (inactive) and -9.12% (inactive), respectively. Further, in experiment [11], the viability increase is 0.06% (inactive). Further, in experiment [15], the RAM network inhibition is 2.06% (inactive).
`COC(=O)NCC(c1cccnc1)N1CCOCC1` (stereo unspecified): the viability in experiment [1] is 97%; in [3] it was 97% (inactive); in [4], 103% (inactive); in experiment [5] it was 95.7% (inactive); in experiment [6] (setting [16]), 93.3%; in experiment [6] (setting [17]), 95.7%. Moreover, the viability in experiment [12] was 102% (inactive); in experiment [13], 99.6% (inactive). For the same molecule, the Her2 level in [2] was 95.5% (inactive). In addition, the differential viability (reversal) in experiment [6] (H69AR cells + 2 uM doxorubicin) was 2.39% (inactive). Also, the values for the inhibition in [7], in [8] and in [14] were -0.64% (inactive), -4.83% (inactive) and 0.015% (inactive), respectively. Besides, the growth inhibition in [9] was -1.88% (inactive); in experiment [10], -7.24% (inactive). In addition, the viability increase in [11] was 0.99% (inactive). In [15], the RAM network inhibition was -0.26% (inactive).

The values above are taken from PubChem BioAssay.
